# Results from PubChem BioAssay.
# Inconclusive results are not listed. The source made the active and inactive calls.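 How the source made its calls, unless noted: active means percent response above a set limit, the screen-wide mean plus 3 SD (cut at about 130% in these data); inactive means the rest.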
# Columns and labels:
# [1] = rapamycin-like changes in RPL19A-GFP expression – cell-based, S. cerevisiae, multiplex flow cytometry, primary screen (AID 1862; in the data active means percent of DMSO control GFP below about 86%;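 further: lower values mimic rapamycin by blocking the RPL19A rise seen in DMSO cells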); details: S. cerevisiae RPL19A-GFP strain, flow cytometry fluorescence, 3 h; at 10 µM; stronger effect = lower value
# [2] = TOR pathway GLN3 branch reporter MEP2-GFP changes – S. cerevisiae, multiplex flow cytometry, primary screen (AID 1867;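 active means GFP response, as percent of the DMSO control, above the screen-wide mean plus 3 SD, about 139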;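 further: median GFP channel fluorescence of barcode-gated MEP2-GFP cells measured by flow cytometry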); details: S. cerevisiae MEP2-GFP strain, 3 h, at 10 µM, stronger effect = higher value, 100% means same as DMSO wells
# [3] = TOR pathway RTG branch CIT2 reporter changes – S. cerevisiae, GFP fusion, multiplex flow cytometry, primary screen (AID 1870);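 further: barcoded CIT2-GFP strain pooled with four other GFP strains with rapamycin as positive control; median GFP fluorescence per well over plate mean of DMSO wells so 100% = DMSO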; details: S. cerevisiae CIT2-GFP expression, 3 h, at 10 µM, stronger effect = higher value
# [4] = TOR pathway LAP4-GFP level changes – S. cerevisiae, multiplex flow cytometry, primary screen (AID 1873;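 active means GFP signal, as percent of the solvent control, above the screen mean plus 3 SD, about 149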); details: S. cerevisiae LAP4-GFP expression, 3 h, at 10 µM, stronger effect = higher value
# [5] = yeast AGP1-GFP level changes, GLN3 branch – cell-based, multiplex flow cytometry, S. cerevisiae, primary screen (AID 1887;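 active means GFP signal above the screen-wide mean plus 3 SD, that is over about 124.5% of the solvent control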;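 further: AGP1-GFP fusion strain of S. cerevisiae within a five-strain barcoded multiplex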); details: 3 h, at 10 µM, stronger effect = higher value
# [6] = reduced mouse 2C T cell binding to pMHC/ICAM-1 vesicles – MLPCN validation set, flow cytometry, LFA-1/ICAM-1 modulator project, pilot screen (AID 2523;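 active means response below a set limit, under 55% cells CD8-positive and vesicle-bound, and CD8 cells' 90th-percentile brightness under 279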;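 on vesicle binding response: mean PE anti-B7-1 fluorescence of CD8+ cells relative to row control; 100% = QL9-loaded vesicles with DMSO vehicle in the same plate row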); details: 2C mouse CD8+ T cells, at 7 µM, stronger effect = lower value; double positive events: measured here: CD8+/vesicle+ event percentage
# [7] = biological target: Integrin beta-1 (Homo sapiens) + Integrin alpha-4 (Homo sapiens) (UniProt P13612+P05556); assay: alpha4beta1 integrin LIBS antibody binding reduction – U937 cells, HUTS-21 mAb, flow cytometry, validation set, VLA-4 allosteric modulator project, pilot screen (AID 2674;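 active means inhibition above 50%, about 3 SD of the validation set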;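 further: antibody binding induced by the VLA-4 ligand LDV present at three times its Kd; 0% = LDV ligand with antibody and no compound and 100% = antibody without LDV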); details: HUTS-21 LIBS mAb binding, at 6.7 µM, stronger effect = higher value, binding induced by LDV ligand
# [8] = calorie-restriction mimetic ROS inhibitors, yeast – validation compound set, pilot screen (AID 2706;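 active means superoxide response below 65% of plate, a cut near 3 SD across the whole screen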;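 further: yeast exposed to compound for one week at 30 degrees C before staining; 100% = mean of all compound wells on the same plate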); details: S. cerevisiae aging, superoxide DHE fluorescence; at 10 µM; stronger effect = lower value
# [9] = biological target: Beta-adrenergic receptor kinase 1 (Homo sapiens) (UniProt P25098); assay: GRK2 binders displacing RNA aptamer, biochemical, validation, human GRK2, bead flow cytometry (AID 488806;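 active means aptamer binding inhibition above 30%, about 3 SD of noise from non-fluorescent compounds; inactive means inhibition at or below 30%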); details: bead-bound GRK2, FAM-aptamer displacement, at 10 µM, stronger effect = higher value
# [10] = biological target: Beta-2 adrenergic receptor (Homo sapiens) (UniProt P07550); assay: agonist-induced loss of surface beta2AR – cell-based, FAP fluorogen, flow cytometry, validation set, pilot screen (AID 504459;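 active means percent response above 42, roughly 3 SD of non-fluorescent test compounds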;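 further: agonist-driven loss of surface beta2AR via internalization measured by FAP dye flow cytometry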); details: Am2.2-beta2AR cells, at 10 µM, stronger effect = higher value
# [11] = biological target: AP-2 complex subunit beta (Homo sapiens) (UniProt P63010); assay: beta-arrestin/AP2 interaction blockers – biochemical, validation set, GST-AP2 beads, flow cytometry, pilot screen (AID 504541;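 active means inhibition above 54%, about 3 SD of non-fluorescent compounds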;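 further: AP2 carries R879A mutation and is captured from E. coli lysate; bead-bound FITC arrestin peptide fluorescence measuring arrestin peptide binding to AP2; 0% = DMSO wells and 100% = excess unlabeled arrestin peptide control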); details: FITC arrestin peptide, at 10 µM, stronger effect = higher value, AP2 beta2 appendage fragment, R879A mutant
# [12] = cytosolic pH regulators acting via V-ATPase – S. cerevisiae, pHLuorin, HTS validation (AID 504600; in the data active means response above about 15%;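 further: plate controls were DMSO for no effect and reference compound for full effect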); details: V-ATPase proton transport, at 10 µM, stronger effect = higher value
# [13] = test system: anti-desmoglein-3 scFv antibody binding to human DSG3; assay: blockers of pathogenic pemphigus antibody–desmoglein-3 binding – biochemical, validation compound set, bead-based, flow cytometry, pilot screen (AID 588368;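 active means binding below the plate cutoff, the plate median minus 3 SD, with a reading above zero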;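 further: signal is the median channel fluorescence of bead-bound GFP antibody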); details: Protein G beads, DSG3-Fc, scFv-GFP binding, at 10 µM, stronger effect = lower value
# [14] = Nile Red efflux blockade in pump-expressing yeast – validation compound set, multiplex, phenotypic, pilot screen (AID 588506;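 active means efflux inhibition above 0.42, the validation set average plus 4 SD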;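 further: Nile Red retained in cells so higher fluorescence means more efflux inhibition; 0 = negative control wells and 1 = enniatin B 25 µM full block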); details: S. cerevisiae pump-expressing triplex, Nile Red efflux flow cytometry; at 10 µM; stronger effect = higher value; the pumps come from Candida albicans
# [15] = biological target: ATP-binding cassette sub-family B member 6 (Homo sapiens) (UniProt Q9NP58); assay: blockers of ABCB6-driven porphyrin uptake – K562-ABCB6 cells, flow cytometry, validation set, pilot screen (AID 588550;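 active means inhibition above the screen-wide mean plus 3 SD, about 51%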;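 further: 0% = DMSO wells and 100% = benzethonium chloride 70 µM positive control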); details: K562-ABCB6 porphyrin accumulation, 1 h, at 10 µM, stronger effect = higher value
# [16] = AML differentiation inducers, ER-HoxA9 marrow cells – cell-based, GFP/MAC1 double positive, flow cytometry, validation set, primary screen (AID 588685;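 active means differentiation response of at least 50%, scaled between solvent and reference control, from cells with both markers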;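 further: compound exposure lasts four days before antibody staining and flow analysis; 0% = DMSO wells and 100% = 5 µM fulvestrant positive control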); details: stronger effect = higher value, normalized: vehicle 0, fulvestrant 100
# AP-2 complex subunit beta (Homo sapiens), sequence (P63010 whole entry, looked up, the tested form may be a part, one chain of several): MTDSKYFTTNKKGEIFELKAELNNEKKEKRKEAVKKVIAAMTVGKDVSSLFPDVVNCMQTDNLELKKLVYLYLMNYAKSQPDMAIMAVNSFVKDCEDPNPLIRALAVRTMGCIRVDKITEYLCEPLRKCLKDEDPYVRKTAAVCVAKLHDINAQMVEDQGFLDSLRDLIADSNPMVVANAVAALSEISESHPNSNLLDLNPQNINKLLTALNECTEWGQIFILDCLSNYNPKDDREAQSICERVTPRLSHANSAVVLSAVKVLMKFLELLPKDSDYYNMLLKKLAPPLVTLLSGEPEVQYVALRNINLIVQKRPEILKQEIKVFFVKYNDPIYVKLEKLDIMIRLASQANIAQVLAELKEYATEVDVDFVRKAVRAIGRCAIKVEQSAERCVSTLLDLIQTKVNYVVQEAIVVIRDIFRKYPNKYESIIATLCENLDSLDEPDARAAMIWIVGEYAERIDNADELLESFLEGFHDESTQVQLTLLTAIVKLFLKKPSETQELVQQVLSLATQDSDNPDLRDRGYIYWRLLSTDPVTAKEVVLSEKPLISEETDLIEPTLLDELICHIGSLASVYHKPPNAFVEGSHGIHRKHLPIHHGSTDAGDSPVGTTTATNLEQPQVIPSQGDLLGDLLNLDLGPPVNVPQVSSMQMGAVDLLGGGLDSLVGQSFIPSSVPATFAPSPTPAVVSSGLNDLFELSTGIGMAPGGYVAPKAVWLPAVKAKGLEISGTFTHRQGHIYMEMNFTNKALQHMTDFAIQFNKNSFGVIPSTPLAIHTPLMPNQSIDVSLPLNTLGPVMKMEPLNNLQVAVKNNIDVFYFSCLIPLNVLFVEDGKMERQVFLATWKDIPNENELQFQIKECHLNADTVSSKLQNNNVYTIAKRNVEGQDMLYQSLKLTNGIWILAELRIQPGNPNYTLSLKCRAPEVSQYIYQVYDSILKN
# Beta-2 adrenergic receptor (Homo sapiens), sequence (P07550 whole entry, looked up): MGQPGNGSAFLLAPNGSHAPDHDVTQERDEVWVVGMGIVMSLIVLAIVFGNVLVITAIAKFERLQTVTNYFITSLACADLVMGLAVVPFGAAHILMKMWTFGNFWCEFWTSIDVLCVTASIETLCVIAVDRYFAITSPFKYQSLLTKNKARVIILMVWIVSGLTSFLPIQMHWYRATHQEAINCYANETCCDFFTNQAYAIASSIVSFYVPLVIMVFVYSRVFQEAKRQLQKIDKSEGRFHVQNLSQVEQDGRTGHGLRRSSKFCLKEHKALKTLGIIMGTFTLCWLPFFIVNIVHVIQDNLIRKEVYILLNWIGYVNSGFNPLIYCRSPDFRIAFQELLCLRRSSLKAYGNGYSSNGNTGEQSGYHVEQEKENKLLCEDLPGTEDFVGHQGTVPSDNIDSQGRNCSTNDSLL
# Beta-adrenergic receptor kinase 1 (Homo sapiens), sequence (P25098 whole entry, looked up): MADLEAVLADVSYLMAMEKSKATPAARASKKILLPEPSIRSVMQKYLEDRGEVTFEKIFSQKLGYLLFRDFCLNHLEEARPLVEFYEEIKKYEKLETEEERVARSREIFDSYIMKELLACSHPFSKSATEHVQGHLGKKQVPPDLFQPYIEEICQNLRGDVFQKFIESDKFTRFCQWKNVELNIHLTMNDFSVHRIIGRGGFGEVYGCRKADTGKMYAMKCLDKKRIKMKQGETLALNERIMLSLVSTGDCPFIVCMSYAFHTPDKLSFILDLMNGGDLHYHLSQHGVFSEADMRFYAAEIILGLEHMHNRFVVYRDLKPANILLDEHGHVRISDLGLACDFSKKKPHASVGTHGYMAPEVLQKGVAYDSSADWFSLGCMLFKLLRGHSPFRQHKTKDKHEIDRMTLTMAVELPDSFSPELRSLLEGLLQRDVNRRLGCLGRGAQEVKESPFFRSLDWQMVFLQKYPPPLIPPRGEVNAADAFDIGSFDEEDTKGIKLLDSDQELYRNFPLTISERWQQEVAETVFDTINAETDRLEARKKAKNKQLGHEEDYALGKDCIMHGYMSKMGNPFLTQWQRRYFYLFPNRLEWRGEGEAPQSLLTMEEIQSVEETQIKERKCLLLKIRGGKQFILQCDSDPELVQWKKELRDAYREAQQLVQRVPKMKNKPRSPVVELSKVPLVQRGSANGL
# ATP-binding cassette sub-family B member 6 (Homo sapiens), sequence (Q9NP58 whole entry, looked up): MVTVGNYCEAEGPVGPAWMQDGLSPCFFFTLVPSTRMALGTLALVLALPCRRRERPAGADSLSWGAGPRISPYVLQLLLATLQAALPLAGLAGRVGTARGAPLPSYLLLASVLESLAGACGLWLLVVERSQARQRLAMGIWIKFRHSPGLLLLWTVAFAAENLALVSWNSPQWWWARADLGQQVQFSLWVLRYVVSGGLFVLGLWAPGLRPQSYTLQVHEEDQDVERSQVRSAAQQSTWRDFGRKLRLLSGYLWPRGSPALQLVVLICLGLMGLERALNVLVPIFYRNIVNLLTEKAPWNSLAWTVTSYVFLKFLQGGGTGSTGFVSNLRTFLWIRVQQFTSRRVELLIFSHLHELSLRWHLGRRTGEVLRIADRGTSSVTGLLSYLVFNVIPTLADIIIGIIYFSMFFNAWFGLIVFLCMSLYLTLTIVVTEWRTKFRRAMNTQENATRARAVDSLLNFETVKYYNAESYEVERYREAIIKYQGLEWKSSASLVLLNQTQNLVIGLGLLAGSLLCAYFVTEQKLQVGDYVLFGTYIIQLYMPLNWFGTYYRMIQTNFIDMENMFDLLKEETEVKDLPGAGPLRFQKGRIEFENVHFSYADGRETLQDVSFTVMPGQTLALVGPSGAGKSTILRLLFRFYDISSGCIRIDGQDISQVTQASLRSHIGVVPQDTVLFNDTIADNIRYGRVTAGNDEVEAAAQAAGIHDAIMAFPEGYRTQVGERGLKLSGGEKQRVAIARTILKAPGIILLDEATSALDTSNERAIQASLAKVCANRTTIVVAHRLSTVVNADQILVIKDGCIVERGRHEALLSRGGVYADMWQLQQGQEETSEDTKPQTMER
# Integrin beta-1 (Homo sapiens) + Integrin alpha-4 (Homo sapiens), sequence (P05556 whole entry, looked up): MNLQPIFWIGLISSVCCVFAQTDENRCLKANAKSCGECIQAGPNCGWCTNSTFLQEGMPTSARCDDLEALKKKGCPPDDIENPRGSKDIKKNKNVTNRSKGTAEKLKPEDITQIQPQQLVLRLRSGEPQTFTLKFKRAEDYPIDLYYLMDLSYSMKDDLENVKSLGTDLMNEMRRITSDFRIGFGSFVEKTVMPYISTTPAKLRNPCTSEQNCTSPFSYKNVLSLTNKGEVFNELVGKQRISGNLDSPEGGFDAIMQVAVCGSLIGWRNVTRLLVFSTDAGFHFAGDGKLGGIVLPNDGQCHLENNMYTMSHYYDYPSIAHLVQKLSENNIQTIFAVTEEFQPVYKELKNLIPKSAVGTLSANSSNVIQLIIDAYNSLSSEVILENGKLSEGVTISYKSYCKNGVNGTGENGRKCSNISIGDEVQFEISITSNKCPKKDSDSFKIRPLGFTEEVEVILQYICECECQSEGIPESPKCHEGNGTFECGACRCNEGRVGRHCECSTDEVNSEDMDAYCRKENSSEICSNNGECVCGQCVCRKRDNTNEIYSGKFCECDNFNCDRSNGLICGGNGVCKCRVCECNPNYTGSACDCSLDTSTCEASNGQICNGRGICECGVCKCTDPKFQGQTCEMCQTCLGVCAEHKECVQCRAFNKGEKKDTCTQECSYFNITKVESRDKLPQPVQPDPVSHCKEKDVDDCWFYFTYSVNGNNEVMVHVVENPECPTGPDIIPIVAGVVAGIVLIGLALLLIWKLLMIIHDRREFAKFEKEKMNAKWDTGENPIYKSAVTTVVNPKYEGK
# Integrin beta-1 (Homo sapiens) + Integrin alpha-4 (Homo sapiens), sequence (P13612 whole entry, looked up): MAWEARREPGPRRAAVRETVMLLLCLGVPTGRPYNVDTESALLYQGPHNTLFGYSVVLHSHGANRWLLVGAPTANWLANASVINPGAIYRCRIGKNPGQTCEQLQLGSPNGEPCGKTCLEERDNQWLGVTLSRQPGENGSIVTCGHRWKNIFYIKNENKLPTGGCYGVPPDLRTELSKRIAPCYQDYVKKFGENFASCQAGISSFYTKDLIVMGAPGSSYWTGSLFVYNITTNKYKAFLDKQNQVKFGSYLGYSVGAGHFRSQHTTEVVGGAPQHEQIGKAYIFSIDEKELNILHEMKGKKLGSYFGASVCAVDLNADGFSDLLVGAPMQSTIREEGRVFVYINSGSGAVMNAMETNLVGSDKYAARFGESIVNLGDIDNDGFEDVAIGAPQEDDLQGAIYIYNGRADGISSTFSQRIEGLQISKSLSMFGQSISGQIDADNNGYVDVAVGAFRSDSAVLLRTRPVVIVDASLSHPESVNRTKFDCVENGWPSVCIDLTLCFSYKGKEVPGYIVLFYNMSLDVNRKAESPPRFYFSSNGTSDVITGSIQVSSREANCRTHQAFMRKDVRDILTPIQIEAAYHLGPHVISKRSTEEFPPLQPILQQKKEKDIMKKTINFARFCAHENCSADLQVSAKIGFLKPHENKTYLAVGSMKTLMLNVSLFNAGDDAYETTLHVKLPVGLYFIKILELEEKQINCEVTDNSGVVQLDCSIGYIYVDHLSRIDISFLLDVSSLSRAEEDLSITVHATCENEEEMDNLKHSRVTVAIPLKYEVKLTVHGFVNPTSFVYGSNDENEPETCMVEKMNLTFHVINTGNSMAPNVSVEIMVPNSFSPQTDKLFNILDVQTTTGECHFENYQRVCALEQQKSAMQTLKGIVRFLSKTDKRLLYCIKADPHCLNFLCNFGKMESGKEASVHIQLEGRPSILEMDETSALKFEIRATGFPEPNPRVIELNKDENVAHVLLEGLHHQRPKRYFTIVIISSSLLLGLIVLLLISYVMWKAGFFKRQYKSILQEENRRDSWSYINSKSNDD
SMILES,percent of DMSO control GFP [1],GFP response vs DMSO [2],percent response of DMSO control [3],GFP response vs DMSO [4],"GFP response, % of DMSO [5]",double positive events [6] [%],vesicle binding response [6],inhibition [7],superoxide response (% of plate) [8],aptamer binding inhibition [9],response [10],inhibition [11],response [12],binding (% of control) [13],efflux inhibition (fraction of control) [14],inhibition [15],differentiation response [16]
CCc1cc(C(N)=S)ccn1,99.5% (inactive),104% (inactive),104% (inactive),99.1% (inactive),107% (inactive),63.7,166% (inactive),9.63% (inactive),97.7% (inactive),4% (inactive),-4.68% (inactive),4.47% (inactive),-4.94% (inactive),101% (inactive),0.12 (inactive),1% (inactive),-8.96% (inactive)
C/C(CCc1oc2ccc(Cl)cc2c1-c1ccc(C)o1)=N\O,101% (inactive),103% (inactive),103% (inactive),125% (inactive),102% (inactive),63.1,157% (inactive),-16.4% (inactive),107% (inactive),0% (inactive),-13% (inactive),4.9% (inactive),6.85% (inactive),111% (inactive),0 (inactive),-3% (inactive),9.79% (inactive)
CCOC(=O)c1ccc(NC(=S)NCCc2ccccc2F)cc1,100% (inactive),107% (inactive),101% (inactive),111% (inactive),93.7% (inactive),68.7,1410% (inactive),-21.2% (inactive),98.7% (inactive),3% (inactive),2.84% (inactive),18.6% (inactive),1.24% (inactive),104% (inactive),0.58 (active),-3% (inactive),9.04% (inactive)
COc1cc(CNc2ccc(C)c(C)c2)cc(OC)c1OC,99% (inactive),108% (inactive),107% (inactive),113% (inactive),111% (inactive),60.3,256% (inactive),6.55% (inactive),90.2% (inactive),0% (inactive),-29.1% (inactive),16.2% (inactive),-0.73% (inactive),101% (inactive),0 (inactive),-8% (inactive),-16.8% (inactive)
O=C(O)C1CSC(c2ccc3c(c2)OCO3)N1 (stereo not given),93.9% (inactive),121% (inactive),101% (inactive),78.7% (inactive),90.3% (inactive),61.8,197% (inactive),-7.12% (inactive),86.1% (inactive),3% (inactive),-4.07% (inactive),-4.96% (inactive),0.02% (inactive),105% (inactive),-0.2 (inactive),9% (inactive),-4.91% (inactive)
CC(C)Oc1ccc(C2CC(=O)N(c3ccc(C(=O)O)cc3)C2=O)cc1 (stereo not given),98.1% (inactive),97.6% (inactive),105% (inactive),137% (inactive),122% (inactive),57.7,178% (inactive),3.14% (inactive),135% (inactive),-4% (inactive),-19.8% (inactive),-15% (inactive),-1.38% (inactive),105% (inactive),-0.04 (inactive),-1% (inactive),-9.91% (inactive)
CC(=O)Nc1ccc2[nH]c(C)c(CC=C(Cl)Cl)c(=O)c2c1,105% (inactive),113% (inactive),93.9% (inactive),87.3% (inactive),94.8% (inactive),61.1,146% (inactive),12.6% (inactive),110% (inactive),4% (inactive),5.01% (inactive),-17.8% (inactive),0.46% (inactive),97.9% (inactive),0.14 (inactive),11% (inactive),-5.68% (inactive)
CCN1CCn2c3c(c4cc(Cl)ccc42)CCCC31 (stereo not given),99.3% (inactive),102% (inactive),97.7% (inactive),107% (inactive),116% (inactive),62.3,154% (inactive),-10.5% (inactive),106% (inactive),5% (inactive),-10.7% (inactive),-7.04% (inactive),3% (inactive),104% (inactive),-0.09 (inactive),-8% (inactive),-21.7% (inactive)
c1coc(-c2nnc3n2C2(CCCC2)Cc2ccccc2-3)c1,94.2% (inactive),114% (inactive),97.9% (inactive),82.5% (inactive),91.5% (inactive),73.1,279% (inactive),25.9% (inactive),91.6% (inactive),4% (inactive),-2% (inactive),-13.2% (inactive),0.46% (inactive),109% (inactive),-0.6 (inactive),14% (inactive),3.28% (inactive)
C=C(C)Cn1c(NCCOC)nc2c1c(=O)[nH]c(=O)n2C,103% (inactive),112% (inactive),104% (inactive),96.6% (inactive),98.8% (inactive),64.5,327% (inactive),-5.64% (inactive),98.4% (inactive),3% (inactive),3.03% (inactive),-1.55% (inactive),-1.65% (inactive),99.8% (inactive),-0.07 (inactive),-4% (inactive),0.24% (inactive)
